{"source": "ChEMBL document CHEMBL3988442", "about": "“University of Dundee, Small-Polar-MMV Screening Library” (2021)", "note": "The whole screen tested about 48,000 compounds, of which about 13,000 (27%) showed an effect of 50% or more. The list shows a part of the results."}
{"tested_on": "Wolbachia pipientis", "assay": "Anti-Wolbachia Cell-Based Screen", "format": "functional", "design": "scale not given: in the data most compounds retested in dose-response had high values", "conditions": "5 µM", "units": {"Percent Effect": "%"}}
{"molecule": "Cc1nc2c(c(N(C)C)n1)CCN(C(=O)CN1CCC(O)CC1)C2", "Percent Effect": -29.43}
{"molecule": "Cc1cc(F)ccc1S(=O)(=O)N(C)CC(N)=O", "Percent Effect": -0.8212}
{"molecule": "CCC(C)N(C)CCNC(=O)c1ccccc1OCCOC", "note": "(centres undefined)", "Percent Effect": 91.86}
{"molecule": "Cc1ccc(NC(=O)Nc2cnc(N3CCN(C)CC3)nc2)c(Cl)c1", "Percent Effect": -7.625}
{"molecule": "COC(=O)CC1CN(Cc2c(Cl)ccc3cccnc23)CCO1", "note": "(centres undefined)", "Percent Effect": -2.588}
{"molecule": "CN(C)c1nc(N)nc(CN2CCCC(c3ccccc3)CC2)n1", "note": "(centres undefined)", "Percent Effect": -22.19}
{"molecule": "CC1CCN(CCNC(=O)c2cncnc2C(C)C)CC1", "Percent Effect": -7.999}
{"molecule": "CCOCc1ccccc1NC(=O)NC1CCN(c2ccccc2)C1", "note": "(centres undefined)", "Percent Effect": 9.486}
{"molecule": "CC(C)(C)c1cc(CN2CCOCC(O)C2)n[nH]1", "note": "(centres undefined)", "Percent Effect": 40.36}
{"molecule": "CCOCc1nc(-c2cccc(OC)c2OC)n(C2CCN(C)CC2)n1", "Percent Effect": 115.7}
{"molecule": "O=C(CCNc1ncccn1)NCc1csc(Br)c1", "Percent Effect": 22.34}
{"molecule": "Cc1cccc(C(C)(C)CNc2cn[nH]c(=O)c2Cl)c1", "Percent Effect": 26.78}
{"molecule": "CCc1cc(NCc2cc3n(n2)CCCN(S(C)(=O)=O)C3)nc(C)n1", "Percent Effect": 3.028}
{"molecule": "CCOCC1c2c(cnn2C)CCN1C(=O)c1ccncn1.O=C(O)C(F)(F)F", "note": "(centres undefined)", "Percent Effect": -13.88}
{"molecule": "N#CCSCCCN1CCCN(C(=O)c2ccccc2)CC1", "Percent Effect": 13.73}
{"molecule": "COCC(C)NC(=O)c1nnn(-c2ccc(Br)cc2)n1", "note": "(centres undefined)", "Percent Effect": 4.837}
{"molecule": "C=C(C)CN1CCC(Nc2nc(C)ns2)CC1", "Percent Effect": 3.989}
{"molecule": "CSc1ccc(-c2cc(CN)nc3ccnn23)cc1.Cl", "Percent Effect": 95}
{"molecule": "CC(C)c1noc(CCCC(=O)NCCOc2ccccc2)n1", "Percent Effect": -1.504}
{"molecule": "COc1c(CNCCNC(=O)Cc2ccc(F)cc2)c(C)nn1C", "Percent Effect": -0.8821}
{"molecule": "CC[C@@]1(O)CCN(C(=O)c2ccoc2)C[C@H]1O", "Percent Effect": -13.59}
{"molecule": "O=c1cc2c(nn1CN1CCN(c3ccccc3)CC1)CCC2", "Percent Effect": 10.03}
{"molecule": "Cc1ccc2nc(C)cc(C(=O)NC(C)c3nnn[nH]3)c2c1", "note": "(centres undefined)", "Percent Effect": -5.758}
{"molecule": "Cc1nn(CC(=O)O)c(C)c1NS(=O)(=O)c1cccc2ccccc12", "Percent Effect": 85.86}
{"molecule": "COCC1CN(Cc2ccc(C)s2)Cc2nnn(C)c21.O=C(O)C(F)(F)F", "note": "(centres undefined)", "Percent Effect": 106}
{"molecule": "Cc1n[nH]cc1CNC(C(=O)N1CCCCC1)c1ccccc1", "note": "(centres undefined)", "Percent Effect": 2.279}
{"molecule": "CC(C)(C)c1cn2nc(N3CCCC(Cn4cncn4)C3)sc2n1", "note": "(centres undefined)", "Percent Effect": 16.07}
{"molecule": "Cc1ncsc1-c1nnc(C2CCN(Cc3ccccc3Cl)CC2)o1", "Percent Effect": 122.3}
{"molecule": "CCOC(=O)CCNC(=O)c1cccc2ccc(C)nc12", "Percent Effect": -7.02}
{"molecule": "Cc1cc(C(=O)N2CC[C@H](N3CCOCC3)[C@H](CCCO)C2)c(C)n1C", "Percent Effect": -10.4}
{"molecule": "CN(Cc1ccncc1)CC(c1cccs1)N1CCOCC1", "note": "(centres undefined)", "Percent Effect": -0.8027}
{"molecule": "O=C1CC(N(C(=O)CCc2cc(F)ccc2F)C2CC2)C(=O)N1", "note": "(centres undefined)", "Percent Effect": 101}
{"molecule": "Cc1ccc(C(=O)N2Cc3ccccc3C2)cc1N1CCNC1=O", "Percent Effect": -8.111}
{"molecule": "Cc1nc(C)n(CC2CCCN(Cc3cc(C#N)ccc3F)C2)n1", "note": "(centres undefined)", "Percent Effect": 126.4}
{"molecule": "Cc1cc(N2CCC3(CCC(=O)N(CC4CC4)C3)CC2)nc(N)n1", "Percent Effect": -10.67}
{"molecule": "CN(Cc1ccc(Br)s1)Cn1nc(-c2ccc(F)cc2)oc1=O", "Percent Effect": 11.33}
{"molecule": "Cc1nn(C)c(Cl)c1C1CCCN1C(=O)c1ccoc1C", "note": "(centres undefined)", "Percent Effect": 103.1}
{"molecule": "COCCN1CC(C(=O)N(C)Cc2ccc(Cl)s2)CC1=O", "note": "(centres undefined)", "Percent Effect": 25.53}
{"molecule": "CCOC(=O)C(C)Nc1cccc(COCc2ccco2)c1", "note": "(centres undefined)", "Percent Effect": 114.3}
{"molecule": "N#CC1(C(=O)NCCCNc2ccc(C(F)(F)F)cn2)CCCC1", "Percent Effect": -0.7429}
{"molecule": "Cc1nc(N(C)C)ncc1C(=O)N(Cc1ccncc1)CC1CCCO1", "note": "(centres undefined)", "Percent Effect": -9.755}
{"molecule": "COCCN1CCC(CNC(=O)C2(NC(C)=O)CCCCC2)CC1", "Percent Effect": 17.17}
{"molecule": "CC(C)c1nc(S(=O)(=O)Nc2ccnn2C2CCCC2)c[nH]1", "Percent Effect": -16.48}
{"molecule": "Cc1ccn(CCC(=O)NC(C)Cc2ccco2)n1", "note": "(centres undefined)", "Percent Effect": 108}
{"molecule": "CC(c1ccco1)N(C(=O)Cn1nc2n(c1=O)CCCCC2)C1CC1", "note": "(centres undefined)", "Percent Effect": 105.1}
{"molecule": "Fc1cccc(CNCC2Cn3nncc3CO2)c1", "note": "(centres undefined)", "Percent Effect": -13.19}
{"molecule": "Cc1nc(CC(=O)N2CCCCC2c2ccn3ccnc3n2)cs1", "note": "(centres undefined)", "Percent Effect": -8.343}
{"molecule": "CCCc1nnc(NC2CCN(C3CCOCC3)CC2)o1", "Percent Effect": -6.121}
{"molecule": "Cc1ccc([C@@H]2CN(C(=O)c3ccc[nH]3)C[C@H]2NC(=O)C2CC2)cc1", "Percent Effect": 0.8109}
{"molecule": "CC(NC(=O)NCc1ccoc1)c1ccc2c(c1)CCC(=O)N2", "note": "(centres undefined)", "Percent Effect": -4.231}
{"molecule": "O=C(Cn1cccc2oc(=O)nc1-2)NCC1Cc2ccccc2O1", "note": "(centres undefined)", "Percent Effect": -3.762}
{"molecule": "COC(=O)CNC(=O)c1cccc(C(=O)N(C)c2ccccc2)c1", "Percent Effect": -13.83}
{"molecule": "Cc1nn(C)c(C)c1C1CCCN1Cc1nc(C)c2ccccc2n1", "note": "(centres undefined)", "Percent Effect": 40.75}
{"molecule": "CN1CCN(C(=O)c2n[nH]c3c2CCN(Cc2nccs2)C3)CC1", "Percent Effect": -5.603}
